Screening data deposited in PubChem by NMMLSC.
Most compounds without a hit are left out; they make up all but 0.89% or so of the library.
RPL19A-GFP yeast: yeast TOR pathway RPL19A-GFP modulation; AID 2025; S. cerevisiae RPL19A-GFP strain, flow cytometry, 3 h; hits give low values; 330,000 tested, 0.3% active; percent response vs DMSO, % at 10 µM;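 active means percent response vs DMSO below 50%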;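 further: median channel GFP fluorescence of the barcoded RPL19A-GFP strain; lower means less RPL19A-GFP as with rapamycin TOR inhibition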
CIT2 TOR yeast: yeast TOR pathway CIT2-GFP modulation | S. cerevisiae CIT2-GFP strain, flow cytometry, 3 h; 100 means same as DMSO wells | 320,000 tested, 0.065% active | GFP response vs DMSO, % at 10 µM | AID 2029;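 active means GFP response relative to DMSO above a set limit, near the screen mean plus 3 SD, cut at about 150% in these data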;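 further: ratio of well median GFP fluorescence to mean of DMSO wells on the plate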
LAP4-GFP MLPCN: modulators of TOR pathway LAP4-GFP in S. cerevisiae. S. cerevisiae LAP4-GFP multiplex, flow cytometry GFP, 3 h; median GFP as percent of DMSO wells. GFP response vs DMSO, % at 10 µM. 320,000 tested, 0.34% active. AID 2023;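 active means GFP response vs DMSO above a set limit, about the screen mean plus 3 SD, cut at about 150% in these data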
MEP2-GFP yeast: yeast TOR pathway MEP2-GFP modulation; GFP response vs DMSO, % at 10 µM; S. cerevisiae MEP2-GFP strain, flow cytometry GFP, 3 h; 100% = DMSO control level; 330,000 tested, 0.51% active;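 active means GFP response versus DMSO above a set limit, roughly screen mean plus 3 SD, cut at about 180% in these data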;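 further: median GFP fluorescence of the barcode-gated MEP2-GFP cells per well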
AGP1-GFP MLPCN: yeast TOR pathway AGP1-GFP modulation | S. cerevisiae AGP1-GFP multiplex flow cytometry, 3 h; GFP as percent of DMSO wells | GFP response vs DMSO, % at 10 µM | 320,000 tested, 0.02% active;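 active means GFP response relative to DMSO above a set limit, near screen average plus 3 SD, cut at about 150% in these data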;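 further: median GFP channel fluorescence of the gated AGP1 strain per well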
LAP4-GFP pick2: reconfirmed LAP4-GFP TOR pathway modulator in yeast | shares compounds with LAP4-GFP MLPCN | S. cerevisiae LAP4-GFP strain, flow cytometry GFP, 3 h | GFP response vs DMSO, % at 10 µM | 590 tested, 20% active | AID 2621;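 active means GFP signal as percent of the solvent control above about 150%, meaning raised reporter expression, limit read from the data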
MEP2-GFP pick2: reconfirmed MEP2-GFP TOR pathway modulator in yeast; AID 2622; GFP response vs DMSO, % at 10 µM; 590 tested, 10% active; S. cerevisiae MEP2-GFP strain, flow cytometry GFP, 3 h; shares compounds with LAP4-GFP MLPCN;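 active means GFP signal above 150% of the solvent control wells, that is a rise of more than half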;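 further: median channel GFP fluorescence of all gated yeast cells per well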
RPL19A GFP CP2: second confirmation of modulators of TOR reporter RPL19A-GFP in yeast | 590 tested, 3% active | GFP response vs DMSO, % at 10 µM | S. cerevisiae RPL19A-GFP strain, flow cytometry GFP, 3 h; hits give low values; 100% means same as DMSO wells | shares compounds with LAP4-GFP MLPCN | AID 2623;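 active means under 65% GFP response relative to DMSO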;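 further: median GFP channel fluorescence per well over the all cells gate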
CIT2-GFP pick2: reconfirmed modulator of CIT2-GFP TOR reporter in yeast | shares compounds with LAP4-GFP MLPCN | S. cerevisiae CIT2-GFP strain, flow cytometry GFP, 3 h; DMSO control wells read 100% | GFP response vs DMSO, % at 10 µM | 590 tested, 8% active | AID 2624;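 active means GFP response vs DMSO above about 150%, limit read from the data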;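 further: median green fluorescence per well over all gated yeast cells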
AGP1 GFP CP2: reconfirmed modulator of AGP1-GFP TOR reporter in yeast; percent response vs DMSO, % at 10 µM; S. cerevisiae AGP1-GFP strain, flow cytometry GFP, 3 h; AID 2643; 590 tested, under 10 active; shares compounds with LAP4-GFP MLPCN;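 active means over 150 percent of DMSO response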;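 further: median GFP channel fluorescence over all cells without mother daughter split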
s288c autofluor: compound is autofluorescent in yeast s288c cells | shares compounds with LAP4-GFP MLPCN | S. cerevisiae s288c, 520 nm autofluorescence, flow cytometry, 3 h; hits give high values; zero means same as solvent-only cells | fluorescence change (kMESF span) at 33 µM | 610 tested, under 10 active;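 active means fluorescence span over the dose series, or activity score, above about 33, limit read from the data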
Yeast autofl DR: TOR screen hit shows autofluorescence in yeast s288c; fluorescence change (span) at 33 µM; shares compounds with LAP4-GFP MLPCN; 110 tested, under 10 active; S. cerevisiae s288c parental, compound autofluorescence, flow cytometry, 3 h;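 active means fluorescence change span, or the activity score built from it, above 25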
TORC1 bypass: stops wildtype yeast growth while TORC1 bypass cells still grow; shares compounds with LAP4-GFP MLPCN; S. cerevisiae BY4741 spot growth rating, 48-72 h; hits give low values; growth rating (0-3) at 30 µM; 120 tested, under 10 active;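 active means growth rating at most 1 for wild type yeast while the TORC1 bypass strain still grows fully, rated 3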
Numbers stand for hits.

For CCOC(=O)C1=C(C)N=C2SC(C(=O)OC)=CC(=O)N2C1c1cccc(OC)c1 (stereo not drawn) the results were RPL19A-GFP yeast inactive, CIT2 TOR yeast inactive, LAP4-GFP MLPCN inactive, MEP2-GFP yeast inactive and AGP1-GFP MLPCN inactive.
COC(=O)/C(=C/c1c[nH]c2ccccc12)[N+](=O)[O-] was read as RPL19A-GFP yeast inactive, CIT2 TOR yeast inactive, LAP4-GFP MLPCN 178, MEP2-GFP yeast inactive, AGP1-GFP MLPCN inactive and s288c autofluor inactive.
Cc1ccc(NC(=O)c2cc(N3C(=O)C=CC3=O)ccc2N2CCOCC2)cc1Cl was read as RPL19A-GFP yeast inactive, CIT2 TOR yeast inactive, LAP4-GFP MLPCN 153, MEP2-GFP yeast inactive, AGP1-GFP MLPCN inactive, LAP4-GFP pick2 162, MEP2-GFP pick2 183, RPL19A GFP CP2 inactive, CIT2-GFP pick2 inactive, AGP1 GFP CP2 inactive, s288c autofluor inactive, Yeast autofl DR inactive and TORC1 bypass inactive.
CC(C)(C)C(=O)NC(=S)NNC(=O)c1ccc(-c2ccccc2)cc1 was read as RPL19A-GFP yeast inactive, CIT2 TOR yeast inactive, LAP4-GFP MLPCN 246.4, MEP2-GFP yeast inactive, AGP1-GFP MLPCN inactive, s288c autofluor inactive, Yeast autofl DR inactive and TORC1 bypass inactive.
COc1cc(/C=C/C(=O)N2CCN(C)CC2)cc(S(=O)(=O)N2CCc3ccccc32)c1OC was read as RPL19A-GFP yeast inactive, CIT2 TOR yeast inactive, LAP4-GFP MLPCN inactive, MEP2-GFP yeast inactive, AGP1-GFP MLPCN inactive, LAP4-GFP pick2 inactive, MEP2-GFP pick2 inactive, RPL19A GFP CP2 inactive, CIT2-GFP pick2 inactive and AGP1 GFP CP2 inactive.
`CC(=O)SC(C[N+](=O)[O-])c1cn(C(C)=O)c2ccccc12` (stereo not drawn) gave RPL19A-GFP yeast inactive, CIT2 TOR yeast inactive, LAP4-GFP MLPCN 229.3, MEP2-GFP yeast inactive, AGP1-GFP MLPCN inactive, s288c autofluor inactive, Yeast autofl DR inactive and TORC1 bypass inactive.
C=CCN1CCN(C(=O)c2ccc3c(c2)OCO3)CC1 was read as RPL19A-GFP yeast inactive, CIT2 TOR yeast 156.7, LAP4-GFP MLPCN inactive, MEP2-GFP yeast inactive, AGP1-GFP MLPCN inactive, LAP4-GFP pick2 inactive, MEP2-GFP pick2 inactive, RPL19A GFP CP2 inactive, CIT2-GFP pick2 inactive and AGP1 GFP CP2 inactive.
`O=C(Nc1ccc(NC(=O)c2cc3ccccc3o2)cc1)c1ccc2c(c1)OCCO2` gave RPL19A-GFP yeast inactive, CIT2 TOR yeast inactive, LAP4-GFP MLPCN inactive, MEP2-GFP yeast inactive, AGP1-GFP MLPCN inactive and s288c autofluor inactive.
`COc1ccc(/C=C/C(=O)c2c(O)cc(C)oc2=O)c(OC)c1` gave RPL19A-GFP yeast inactive, CIT2 TOR yeast inactive, LAP4-GFP MLPCN inactive, MEP2-GFP yeast inactive and AGP1-GFP MLPCN inactive.
Screening C=C1CCN([C@H](C(=O)OCc2ccc(C)cc2)C(C)C)S(=O)(=O)c2ccccc21 returned RPL19A-GFP yeast inactive, CIT2 TOR yeast inactive, LAP4-GFP MLPCN inactive, MEP2-GFP yeast inactive and AGP1-GFP MLPCN inactive.
N#Cc1ccc(CN2CCN(C(=O)c3cc(Cl)c4c(c3)OCCO4)CC2)cc1 was read as RPL19A-GFP yeast inactive, CIT2 TOR yeast inactive, LAP4-GFP MLPCN inactive, MEP2-GFP yeast inactive and AGP1-GFP MLPCN inactive.
`Oc1c(I)cc(Cl)c2cccnc12` gave RPL19A-GFP yeast inactive, CIT2 TOR yeast inactive, LAP4-GFP MLPCN 286.0, MEP2-GFP yeast inactive, AGP1-GFP MLPCN inactive, LAP4-GFP pick2 226.0, MEP2-GFP pick2 216.3, RPL19A GFP CP2 inactive, CIT2-GFP pick2 176.4, AGP1 GFP CP2 inactive, s288c autofluor inactive, Yeast autofl DR inactive and TORC1 bypass inactive.
For COc1cc(/C=C/C(=O)OCC(=O)NC2CC2)cc(S(=O)(=O)N2CCc3ccccc32)c1OC the results were RPL19A-GFP yeast inactive, CIT2 TOR yeast inactive, LAP4-GFP MLPCN inactive, MEP2-GFP yeast inactive and AGP1-GFP MLPCN inactive.
Cn1ncc2c(O/N=C(\N)c3ccc(C(C)(C)C)cc3)ncnc21 was read as RPL19A-GFP yeast inactive, CIT2 TOR yeast inactive, LAP4-GFP MLPCN 188, MEP2-GFP yeast inactive, AGP1-GFP MLPCN inactive and s288c autofluor inactive.
`CC(C)(C)C(=O)C(Cl)C(=O)Nc1ccccc1` (stereo not drawn) gave RPL19A-GFP yeast inactive, CIT2 TOR yeast inactive, LAP4-GFP MLPCN 285, MEP2-GFP yeast inactive, AGP1-GFP MLPCN inactive, s288c autofluor inactive, Yeast autofl DR inactive and TORC1 bypass inactive.
CC(Sc1nnc(C2CC2)n1C1CC1)C(=O)c1ccc(F)cc1 (stereo not drawn) was read as RPL19A-GFP yeast inactive, CIT2 TOR yeast inactive, LAP4-GFP MLPCN inactive, MEP2-GFP yeast inactive and AGP1-GFP MLPCN inactive.
CC(C)(O)C#Cc1ccc(CN2CCN(C3CCCC3)C(CCO)C2)cc1 (stereo not drawn) was read as RPL19A-GFP yeast inactive, CIT2 TOR yeast inactive, LAP4-GFP MLPCN 169, MEP2-GFP yeast inactive, AGP1-GFP MLPCN inactive, LAP4-GFP pick2 inactive, MEP2-GFP pick2 inactive, RPL19A GFP CP2 inactive, CIT2-GFP pick2 inactive and AGP1 GFP CP2 inactive.
S=c1[nH]nc(-c2ccco2)n1/N=C/c1ccc(Cl)cc1Cl was read as RPL19A-GFP yeast inactive, CIT2 TOR yeast inactive, LAP4-GFP MLPCN inactive, MEP2-GFP yeast 216.5, AGP1-GFP MLPCN inactive, LAP4-GFP pick2 inactive, MEP2-GFP pick2 inactive, RPL19A GFP CP2 inactive, CIT2-GFP pick2 inactive and AGP1 GFP CP2 inactive.
Cc1ccc(-c2nn(C(C)(C)C)c3ncnc(NS(=O)(=O)c4ccc([N+](=O)[O-])cc4)c23)cc1 was read as RPL19A-GFP yeast inactive, CIT2 TOR yeast inactive, LAP4-GFP MLPCN inactive, MEP2-GFP yeast inactive and AGP1-GFP MLPCN inactive.
CC(=O)CSc1ncnc2c1cnn2-c1ccccc1 was read as RPL19A-GFP yeast inactive, CIT2 TOR yeast 203, LAP4-GFP MLPCN inactive, MEP2-GFP yeast 183, AGP1-GFP MLPCN inactive and s288c autofluor inactive.
Screening CCOc1ccc(S(=O)(=O)N2CCN(Cc3ccc4c(c3)OCO4)CC2)cc1C returned RPL19A-GFP yeast inactive, CIT2 TOR yeast inactive, LAP4-GFP MLPCN inactive, MEP2-GFP yeast inactive and AGP1-GFP MLPCN inactive.
`CC(C)(C)C1CCc2sc(-c3nnc(CCl)o3)cc2C1` (stereo not drawn) gave RPL19A-GFP yeast inactive, CIT2 TOR yeast inactive, LAP4-GFP MLPCN inactive, MEP2-GFP yeast inactive, AGP1-GFP MLPCN inactive, LAP4-GFP pick2 inactive, MEP2-GFP pick2 inactive, RPL19A GFP CP2 inactive, CIT2-GFP pick2 inactive and AGP1 GFP CP2 inactive.
